# Experimental data published in the supplement of paper PMC11732987, “Enantioselective OTUD7B fragment discovery through chemoproteomics screening and high-throughput optimisation” (Communications Chemistry, 2025).
# A number with no mark means an inactive call.
# Columns and labels:
# Assay in all cases: log2 ratio of Biotin-Ahx-Ub-VS probe labelling (fragment/DMSO); higher = less target engagement (more negative = stronger competition), active = hit call of the paper (q ≤ 0.05, log2 ratio ≤ -1)
# Conditions in all cases: compound concentration: 200 uM; treatment time: 3 h
# ALG13 = target: T1, ALG13 (UniProt Q9NP73)
# T1 sequence (whole entry): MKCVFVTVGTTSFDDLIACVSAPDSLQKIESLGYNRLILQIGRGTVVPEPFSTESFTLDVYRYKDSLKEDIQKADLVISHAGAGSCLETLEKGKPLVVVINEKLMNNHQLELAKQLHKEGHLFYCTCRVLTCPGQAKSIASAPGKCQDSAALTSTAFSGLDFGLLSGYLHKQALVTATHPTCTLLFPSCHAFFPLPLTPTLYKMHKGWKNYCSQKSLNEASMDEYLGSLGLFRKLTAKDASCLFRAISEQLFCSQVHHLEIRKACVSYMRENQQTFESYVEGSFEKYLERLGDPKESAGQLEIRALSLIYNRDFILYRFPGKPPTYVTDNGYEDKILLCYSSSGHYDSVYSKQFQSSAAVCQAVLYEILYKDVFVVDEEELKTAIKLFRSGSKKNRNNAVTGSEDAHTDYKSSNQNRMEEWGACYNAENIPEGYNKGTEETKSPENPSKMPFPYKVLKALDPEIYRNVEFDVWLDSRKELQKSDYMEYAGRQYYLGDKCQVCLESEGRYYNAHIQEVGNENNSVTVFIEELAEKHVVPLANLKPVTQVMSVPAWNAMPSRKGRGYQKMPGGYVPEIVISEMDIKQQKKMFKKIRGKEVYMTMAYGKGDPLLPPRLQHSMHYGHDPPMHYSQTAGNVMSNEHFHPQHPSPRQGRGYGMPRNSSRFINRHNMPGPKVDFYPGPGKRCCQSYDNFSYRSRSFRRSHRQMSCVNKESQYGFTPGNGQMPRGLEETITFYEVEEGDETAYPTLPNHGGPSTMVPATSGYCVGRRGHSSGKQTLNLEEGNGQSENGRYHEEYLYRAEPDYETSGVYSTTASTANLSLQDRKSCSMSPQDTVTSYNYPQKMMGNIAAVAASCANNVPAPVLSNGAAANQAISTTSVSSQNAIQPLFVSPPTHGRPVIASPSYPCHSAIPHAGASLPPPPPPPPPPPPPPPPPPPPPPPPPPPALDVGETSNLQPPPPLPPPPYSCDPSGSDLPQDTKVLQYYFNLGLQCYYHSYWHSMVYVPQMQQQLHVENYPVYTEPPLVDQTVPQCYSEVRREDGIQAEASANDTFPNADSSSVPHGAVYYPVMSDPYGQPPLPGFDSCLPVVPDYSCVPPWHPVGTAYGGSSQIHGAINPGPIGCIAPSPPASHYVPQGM
# Summary of the method: (§1)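 HEK293T lysate (495 µg per sample, in Tris/CHAPS/IGEPAL buffer with protease inhibitors) was exposed in triplicate for 3 h to fragment at 200 µM or to vehicle, then to Biotin-Ahx-Ub-VS at 0.5 µM final for 1 h. Labelled DUBs were enriched on NeutrAvidin, digested with LysC and trypsin, and analysed by diaPASEF LC-MS/MS. Spectronaut label-free quantities were normalised to the global median, and values are average log2 ratios of fragment over vehicle from an unpaired t-test. Only proteins with ≥2 unique peptides were used.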
# ATXN3 = ATXN3 (UniProt P54252)
# Summary of the method: as §1
# BAP1 = target: T2, BAP1 (UniProt Q92560)
# T2 sequence (whole entry): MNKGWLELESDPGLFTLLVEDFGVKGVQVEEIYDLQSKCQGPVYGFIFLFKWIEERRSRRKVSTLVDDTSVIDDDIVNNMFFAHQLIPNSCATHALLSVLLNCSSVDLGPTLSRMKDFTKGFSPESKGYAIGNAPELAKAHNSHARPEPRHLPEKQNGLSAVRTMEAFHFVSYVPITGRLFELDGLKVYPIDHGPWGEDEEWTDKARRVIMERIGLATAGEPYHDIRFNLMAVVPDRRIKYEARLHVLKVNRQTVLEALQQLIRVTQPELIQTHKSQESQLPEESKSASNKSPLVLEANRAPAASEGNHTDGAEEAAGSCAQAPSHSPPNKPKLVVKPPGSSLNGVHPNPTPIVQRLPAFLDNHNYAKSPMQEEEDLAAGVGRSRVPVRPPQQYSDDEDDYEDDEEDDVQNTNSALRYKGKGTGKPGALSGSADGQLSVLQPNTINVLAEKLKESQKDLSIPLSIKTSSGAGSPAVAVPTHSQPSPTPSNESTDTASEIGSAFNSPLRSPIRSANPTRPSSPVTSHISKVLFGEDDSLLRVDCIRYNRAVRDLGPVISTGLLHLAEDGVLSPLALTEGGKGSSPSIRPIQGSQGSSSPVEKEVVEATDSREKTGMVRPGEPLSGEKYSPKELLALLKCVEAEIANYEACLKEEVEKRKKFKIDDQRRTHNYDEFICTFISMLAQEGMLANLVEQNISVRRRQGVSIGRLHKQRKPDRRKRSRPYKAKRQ
# Summary of the method: as §1
# EIF3F = EIF3F (UniProt O00303)
# Summary of the method: as §1
# EIF3H = EIF3H (UniProt O15372)
# Summary of the method: as §1
# FAM105A = target: T3, FAM105A (UniProt Q9NUU6)
# T3 sequence (whole entry): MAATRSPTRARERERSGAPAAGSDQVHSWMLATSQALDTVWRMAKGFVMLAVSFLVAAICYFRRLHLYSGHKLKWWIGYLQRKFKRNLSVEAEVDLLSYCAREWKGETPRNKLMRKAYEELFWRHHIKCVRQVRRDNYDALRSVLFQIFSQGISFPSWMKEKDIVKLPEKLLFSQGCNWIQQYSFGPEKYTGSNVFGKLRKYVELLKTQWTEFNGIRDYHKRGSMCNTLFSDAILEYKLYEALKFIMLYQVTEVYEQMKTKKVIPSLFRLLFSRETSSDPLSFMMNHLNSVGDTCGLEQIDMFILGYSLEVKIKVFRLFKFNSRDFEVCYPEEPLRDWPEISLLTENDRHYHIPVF
# Summary of the method: as §1
# OTUB1 = OTUB1 (UniProt Q96FW1)
# Summary of the method: as §1
# OTUD4 = target: T4, OTUD4 (UniProt Q01804)
# T4 sequence (whole entry): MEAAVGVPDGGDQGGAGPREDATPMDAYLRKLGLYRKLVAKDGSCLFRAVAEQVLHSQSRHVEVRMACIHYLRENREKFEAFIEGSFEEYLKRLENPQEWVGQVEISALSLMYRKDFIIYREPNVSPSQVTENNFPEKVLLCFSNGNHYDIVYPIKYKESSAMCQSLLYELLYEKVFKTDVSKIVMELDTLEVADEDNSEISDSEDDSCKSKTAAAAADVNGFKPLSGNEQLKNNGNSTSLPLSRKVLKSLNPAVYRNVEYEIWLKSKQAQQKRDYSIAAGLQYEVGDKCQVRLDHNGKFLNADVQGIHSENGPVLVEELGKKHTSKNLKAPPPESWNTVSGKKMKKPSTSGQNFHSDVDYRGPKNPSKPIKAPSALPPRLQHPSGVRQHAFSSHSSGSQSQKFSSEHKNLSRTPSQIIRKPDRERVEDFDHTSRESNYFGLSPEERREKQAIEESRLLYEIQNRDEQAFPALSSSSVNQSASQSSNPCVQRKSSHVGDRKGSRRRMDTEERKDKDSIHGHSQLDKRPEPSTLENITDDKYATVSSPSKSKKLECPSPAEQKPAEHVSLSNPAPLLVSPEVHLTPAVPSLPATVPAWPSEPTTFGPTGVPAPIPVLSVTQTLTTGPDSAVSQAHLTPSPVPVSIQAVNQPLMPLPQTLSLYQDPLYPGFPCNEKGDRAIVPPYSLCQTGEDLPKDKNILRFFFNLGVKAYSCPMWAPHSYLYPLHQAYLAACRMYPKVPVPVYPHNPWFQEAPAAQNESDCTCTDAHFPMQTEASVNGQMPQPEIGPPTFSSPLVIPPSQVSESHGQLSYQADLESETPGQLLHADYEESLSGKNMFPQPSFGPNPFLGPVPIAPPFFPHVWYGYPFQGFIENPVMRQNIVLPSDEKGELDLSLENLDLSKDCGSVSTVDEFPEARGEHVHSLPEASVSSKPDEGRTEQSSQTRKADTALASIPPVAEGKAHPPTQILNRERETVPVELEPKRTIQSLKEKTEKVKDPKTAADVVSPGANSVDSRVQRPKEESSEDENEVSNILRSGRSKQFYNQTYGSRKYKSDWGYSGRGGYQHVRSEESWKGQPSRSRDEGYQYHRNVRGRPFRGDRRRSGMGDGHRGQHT
# Summary of the method: as §1
# OTUD5 = target: T5, OTUD5 (UniProt Q96G74)
# T5 sequence (whole entry): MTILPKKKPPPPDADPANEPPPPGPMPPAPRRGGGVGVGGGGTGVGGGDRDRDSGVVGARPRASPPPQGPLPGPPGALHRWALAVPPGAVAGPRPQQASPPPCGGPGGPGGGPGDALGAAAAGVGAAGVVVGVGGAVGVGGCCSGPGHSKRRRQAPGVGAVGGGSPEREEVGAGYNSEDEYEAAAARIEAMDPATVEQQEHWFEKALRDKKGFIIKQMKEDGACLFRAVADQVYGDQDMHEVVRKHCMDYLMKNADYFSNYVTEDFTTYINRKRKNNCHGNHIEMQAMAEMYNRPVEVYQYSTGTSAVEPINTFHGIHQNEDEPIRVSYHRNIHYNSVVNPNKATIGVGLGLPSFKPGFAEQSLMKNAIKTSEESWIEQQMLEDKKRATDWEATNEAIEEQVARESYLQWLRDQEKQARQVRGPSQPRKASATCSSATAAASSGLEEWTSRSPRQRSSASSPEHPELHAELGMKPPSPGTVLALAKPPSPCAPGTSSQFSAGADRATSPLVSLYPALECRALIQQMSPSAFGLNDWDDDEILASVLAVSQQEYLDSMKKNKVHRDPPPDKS
# Summary of the method: as §1
# Sequence of EIF3F (O00303 whole entry): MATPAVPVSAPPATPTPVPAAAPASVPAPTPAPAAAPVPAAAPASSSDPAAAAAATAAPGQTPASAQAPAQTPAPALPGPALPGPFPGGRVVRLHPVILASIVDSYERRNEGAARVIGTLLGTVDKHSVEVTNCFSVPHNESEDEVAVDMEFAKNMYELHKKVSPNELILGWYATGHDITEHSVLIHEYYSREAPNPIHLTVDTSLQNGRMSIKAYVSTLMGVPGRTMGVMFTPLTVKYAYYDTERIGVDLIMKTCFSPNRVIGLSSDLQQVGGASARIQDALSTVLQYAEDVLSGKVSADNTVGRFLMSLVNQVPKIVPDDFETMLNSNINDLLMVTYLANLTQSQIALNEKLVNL
# Sequence of OTUB1 (Q96FW1 whole entry): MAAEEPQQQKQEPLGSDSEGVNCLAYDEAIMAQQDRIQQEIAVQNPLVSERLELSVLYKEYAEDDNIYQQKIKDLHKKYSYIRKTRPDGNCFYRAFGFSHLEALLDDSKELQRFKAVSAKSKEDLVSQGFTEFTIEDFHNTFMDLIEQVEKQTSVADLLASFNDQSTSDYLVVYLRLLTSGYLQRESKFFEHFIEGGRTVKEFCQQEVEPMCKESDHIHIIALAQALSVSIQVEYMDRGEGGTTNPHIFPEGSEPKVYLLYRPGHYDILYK
# Sequence of ATXN3 (P54252 whole entry): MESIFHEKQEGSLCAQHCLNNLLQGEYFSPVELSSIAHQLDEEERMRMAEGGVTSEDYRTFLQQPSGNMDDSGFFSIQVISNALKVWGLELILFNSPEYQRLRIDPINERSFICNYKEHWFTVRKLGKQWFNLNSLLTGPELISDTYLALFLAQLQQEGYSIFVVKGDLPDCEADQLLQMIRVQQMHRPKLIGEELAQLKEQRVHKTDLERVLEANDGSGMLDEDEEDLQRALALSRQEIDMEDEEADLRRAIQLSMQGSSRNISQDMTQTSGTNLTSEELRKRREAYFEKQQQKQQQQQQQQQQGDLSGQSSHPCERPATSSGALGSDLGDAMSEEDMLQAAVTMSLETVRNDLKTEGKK
# Sequence of EIF3H (O15372 whole entry): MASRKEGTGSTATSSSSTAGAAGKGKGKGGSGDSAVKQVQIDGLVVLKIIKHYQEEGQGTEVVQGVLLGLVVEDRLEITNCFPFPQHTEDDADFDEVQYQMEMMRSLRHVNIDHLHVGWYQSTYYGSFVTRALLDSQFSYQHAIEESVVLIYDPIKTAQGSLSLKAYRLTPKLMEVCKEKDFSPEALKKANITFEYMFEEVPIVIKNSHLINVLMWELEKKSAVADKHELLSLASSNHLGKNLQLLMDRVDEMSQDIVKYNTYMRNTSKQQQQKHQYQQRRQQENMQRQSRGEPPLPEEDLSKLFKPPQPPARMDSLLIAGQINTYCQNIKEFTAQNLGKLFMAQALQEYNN
structure (smiles),measurement,setting,value
CS(=O)(=O)c1ccc(NC(=O)CCl)cc1,log2 ratio of Biotin-Ahx-Ub-VS probe labelling,ALG13,-0.729
same,log2 ratio of Biotin-Ahx-Ub-VS probe labelling,ATXN3,-0.511
same,log2 ratio of Biotin-Ahx-Ub-VS probe labelling,BAP1,-4.05 (active)
same,log2 ratio of Biotin-Ahx-Ub-VS probe labelling,EIF3F,-0.0107
same,log2 ratio of Biotin-Ahx-Ub-VS probe labelling,EIF3H,0.14
same,log2 ratio of Biotin-Ahx-Ub-VS probe labelling,FAM105A,-0.0733
same,log2 ratio of Biotin-Ahx-Ub-VS probe labelling,OTUB1,-0.133
same,log2 ratio of Biotin-Ahx-Ub-VS probe labelling,OTUD4,-0.368
same,log2 ratio of Biotin-Ahx-Ub-VS probe labelling,OTUD5,-0.613
